Out of some 360,000 compounds screened, about 16,000 (4.4%) were called active. Not shown: some 9% with an inconclusive outcome. What follows is part of a selection rich in actives, with near analogues and random picks from the rest. Values without a mark were called inactive. Calls follow the shape of the dose curve; as a rule, active = well fitted inhibition curve with a large enough effect; inconclusive = small, poorly fitted or top-dose-only effect; inactive = no such curve, though single readings can be large or run the other way.
Biological target: Bromodomain adjacent to zinc finger domain protein 2B (Homo sapiens) (UniProt Q9UIF8)
Assay: qHTS Assay for Inhibitors of BAZ2B; also: nearly all actives have a fitted effect of over 60% in size
Conditions: AlphaScreen BAZ2B-H3K14Ac peptide displacement; series mostly up to 114 µM; activity change, negative = inhibition: at the top concentration
Outline: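 BAZ2B 50 nM plus b-H3(5-23)K14Ac 50 nM, PBS pH 7.4/0.01% Tween-20, 30 min RT; compound added (max 110 uM), 30 min RT; streptavidin donor/Ni-chelate acceptor beads 10 ug/mL final, 20 min dark; AlphaScreen read.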
% is scaled to controls: 0 for no effect and ±100 for the full control effect; potency is read from the fitted curve at half-maximal effect.

Chain of Bromodomain adjacent to zinc finger domain protein 2B (Homo sapiens) (Q9UIF8 whole entry, looked up, the tested form may be a part): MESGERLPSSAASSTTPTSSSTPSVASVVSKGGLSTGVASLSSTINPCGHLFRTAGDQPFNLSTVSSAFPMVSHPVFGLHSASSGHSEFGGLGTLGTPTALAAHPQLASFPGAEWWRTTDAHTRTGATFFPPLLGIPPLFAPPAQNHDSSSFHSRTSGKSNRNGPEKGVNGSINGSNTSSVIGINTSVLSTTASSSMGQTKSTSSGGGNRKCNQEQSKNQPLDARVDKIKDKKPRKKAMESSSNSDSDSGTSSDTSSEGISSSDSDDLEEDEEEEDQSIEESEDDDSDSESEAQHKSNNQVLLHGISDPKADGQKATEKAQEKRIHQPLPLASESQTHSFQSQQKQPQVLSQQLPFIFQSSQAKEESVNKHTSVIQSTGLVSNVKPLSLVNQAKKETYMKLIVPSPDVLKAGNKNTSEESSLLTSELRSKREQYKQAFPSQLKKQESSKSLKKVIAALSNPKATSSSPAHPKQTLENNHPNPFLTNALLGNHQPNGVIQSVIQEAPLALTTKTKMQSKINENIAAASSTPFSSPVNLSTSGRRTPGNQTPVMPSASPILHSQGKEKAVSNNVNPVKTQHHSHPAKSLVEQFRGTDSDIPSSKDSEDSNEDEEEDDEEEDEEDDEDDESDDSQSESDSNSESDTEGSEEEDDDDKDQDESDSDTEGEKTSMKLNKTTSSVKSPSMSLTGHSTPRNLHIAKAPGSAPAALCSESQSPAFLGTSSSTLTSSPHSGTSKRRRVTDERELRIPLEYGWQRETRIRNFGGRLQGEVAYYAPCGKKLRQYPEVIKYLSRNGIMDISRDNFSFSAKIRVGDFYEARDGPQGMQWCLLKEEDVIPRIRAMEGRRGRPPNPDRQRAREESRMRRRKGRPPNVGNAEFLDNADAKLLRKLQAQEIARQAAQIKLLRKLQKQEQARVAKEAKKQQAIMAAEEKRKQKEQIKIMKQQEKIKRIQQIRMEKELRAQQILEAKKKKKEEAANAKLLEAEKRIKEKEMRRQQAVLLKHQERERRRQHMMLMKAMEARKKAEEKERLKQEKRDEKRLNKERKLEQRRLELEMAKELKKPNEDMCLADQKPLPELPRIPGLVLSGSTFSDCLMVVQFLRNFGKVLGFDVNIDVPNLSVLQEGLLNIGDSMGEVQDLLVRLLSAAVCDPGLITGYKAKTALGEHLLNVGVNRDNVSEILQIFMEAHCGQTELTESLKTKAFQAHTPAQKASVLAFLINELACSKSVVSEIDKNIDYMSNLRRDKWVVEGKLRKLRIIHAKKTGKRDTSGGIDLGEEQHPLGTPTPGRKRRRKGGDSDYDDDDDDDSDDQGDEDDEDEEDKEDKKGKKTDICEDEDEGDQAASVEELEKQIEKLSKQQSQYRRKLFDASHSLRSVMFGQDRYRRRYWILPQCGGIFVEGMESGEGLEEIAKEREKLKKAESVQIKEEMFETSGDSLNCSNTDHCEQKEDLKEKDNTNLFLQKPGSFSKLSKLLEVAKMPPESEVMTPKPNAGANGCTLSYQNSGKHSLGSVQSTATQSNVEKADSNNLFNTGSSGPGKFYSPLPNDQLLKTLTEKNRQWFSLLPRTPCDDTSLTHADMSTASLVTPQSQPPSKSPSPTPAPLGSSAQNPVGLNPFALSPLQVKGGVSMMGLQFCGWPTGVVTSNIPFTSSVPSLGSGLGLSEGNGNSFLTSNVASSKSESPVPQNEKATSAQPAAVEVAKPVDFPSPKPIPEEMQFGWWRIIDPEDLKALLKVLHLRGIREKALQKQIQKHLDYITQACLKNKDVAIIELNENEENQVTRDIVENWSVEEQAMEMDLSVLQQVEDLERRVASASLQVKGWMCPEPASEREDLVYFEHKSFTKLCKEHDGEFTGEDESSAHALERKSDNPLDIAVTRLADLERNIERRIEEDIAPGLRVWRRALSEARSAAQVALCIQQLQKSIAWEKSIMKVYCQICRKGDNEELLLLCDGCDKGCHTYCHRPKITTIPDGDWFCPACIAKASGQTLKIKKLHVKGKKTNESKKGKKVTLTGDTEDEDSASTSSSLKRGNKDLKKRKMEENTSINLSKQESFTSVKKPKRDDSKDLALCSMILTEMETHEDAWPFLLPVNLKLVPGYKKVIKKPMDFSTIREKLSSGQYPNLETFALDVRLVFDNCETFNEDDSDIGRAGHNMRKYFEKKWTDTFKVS

Compound | activity change, negative = inhibition | Potency
O=C(Nc1n[nH]c(C(F)(F)F)n1)c1cccs1 | -9.64% | 
COCCNC(=O)/C(C#N)=C/c1cccc(OCc2ccccc2)c1 | 1.99% | 
Fc1ccccc1OCCCCn1cncn1 | 0.584% | 
COc1cc(C(CC(=O)NCCC(C)C)N2Cc3ccccc3C2=O)cc(OC)c1OC (centres undefined) | -16.8% | 
CCc1nnc(NC(=O)c2cc(S(=O)(=O)N3CCCCC3)ccc2C)s1 | 11.5% | 
Cc1ccc(S(=O)(=O)N2CCN(CC(=O)N/N=C/c3cc([N+](=O)[O-])ccc3Cl)CC2)cc1 | 8.66% | 
Cc1cn(C)c(CC(=O)NCc2ccc(Cl)cc2)c1C(=O)O | -29.8% | 
Cn1cccc1/C=C1\SC(=O)N(CC(=O)Nc2ccc(F)cc2)C1=O | 2.22% | 
CCCCN(C)CCNC(=O)CSCc1ccc(C)cc1 |  | 50.1 µM (active)
Cc1cc(OCCCCOc2ccc(C#N)cc2)ccc1[N+](=O)[O-] | 0.416% | 
COc1ccc(Nc2ncc(C(=O)Nc3cc(C)ccc3OC)c3ccccc23)cc1 | -2.1% | 
CN(C)c1ccc(C(CNC(=O)c2ccc(F)cc2)c2c[nH]c3ccccc23)cc1 (centres undefined) |  | 12.6 µM (active)
C/C(=N\NC(=O)Cc1ccc(Br)cc1)c1cccnc1 | -10.3% | 
CSc1ccc(CCNC(=O)c2ccc3c(c2)nc2n3CCOC2)cc1 | 4.23% | 
CCC1(C)CC(=O)c2c(ccc3oc(C(=O)Nc4ccc(C(C)=O)cc4)c(C)c23)O1 (centres undefined) | 0.108% | 
Cc1ccc(NC(=O)CNCc2ccccn2)cc1S(=O)(=O)N(C)C |  | 25.1 µM (active)
S=C(c1ccc(-c2ccccc2)o1)N1CCCCC1 |  | 35.5 µM (active)
Cc1cc(C(=O)N/N=C/c2ccc(O)c([N+](=O)[O-])c2)c(C)n1-c1ccc(F)cc1 |  | 50.1 µM (active)
COc1ccccc1C(=O)Nc1c(C(=O)N(C)Cc2ccccc2)sc2nc(C)c(Cl)c(C)c12 | -26% | 
COc1ccc(OCCn2ccnc2C)cc1 |  | 56.2 µM (active)
CCOC(=O)CNC(=O)N1c2ccccc2Sc2ccccc21 | 1.76% | 
O=S(=O)(Cc1cc(Cl)nc(-c2cccnc2)n1)c1ccccc1 | 11% | 
C/C(=N\Nc1cccc(C(=O)O)c1)c1ccc2c(c1)Nc1ccccc1S2 |  | 44.7 µM (active)
COc1ccc(-c2nc(CN3CCC(C(=O)NCCN(CC(C)C)CC(C)C)CC3)c(C)o2)cc1OC | -14.9% | 
CSc1ccc(/C=N/NC(=O)c2cccc(Cl)c2)cc1 | -34.9% | 
CCc1ccccc1NC(=O)N1CCC2(CC1)Oc1ccccc1C(=O)N2Cc1ccccc1F | -2.22% | 

Compound | activity change, negative = inhibition | Potency
CC(=O)Nc1nc(C)c(-c2csc(Nc3ccc(S(N)(=O)=O)cc3)n2)s1 | -12.2% | 
CCOc1ccc(S(=O)(=O)c2cn(Cc3ccc(OC)cc3)c3ccc(F)cc3c2=O)cc1 | -5.21% | 
COc1cc(Cl)ccc1Nc1ncc(C(=O)N2CCN(c3ccccc3OC)CC2)c2ccccc12 | -3.95% | 
COc1ccccc1NC(=O)CSC1=Nc2ccccc2C2=NC(CC(=O)NCc3cccs3)C(=O)N12 (centres undefined) | -0.849% | 
Cc1cccc(CC(=O)Nc2cccc(-c3cn4cccnc4n3)c2)c1 | 3.65% | 
Cc1cc(NC(=O)CSc2nnc(Nc3ccccc3F)s2)no1 | -5.7% | 
COc1ccc2c(C)c(CCC(=O)NCc3ccc(OC)c(OC)c3)c(=O)oc2c1 | 5.41% | 
Cc1cc2ccccc2n1CCNC(=O)c1ccc(F)cc1 | -14.6% | 
CCOC(=O)c1c(/N=C/c2cc(C)ccc2O)sc2c1CCC2 |  | 50.1 µM (active)
CCc1ccc(-n2nnc(-c3nc(-c4ccccc4)no3)c2C)cc1 | 4.12% | 
CN(C)S(=O)(=O)c1ccc(Oc2ccc(S(=O)(=O)N(C)C)cc2)cc1 | 0.486% | 
Cc1ccc(CN(C(=O)COc2ccc(Cl)cc2C)C2CCS(=O)(=O)C2)o1 (centres undefined) | -27.3% | 
Cc1cc(C(=O)NNC(=O)c2ccccc2O)c(C)o1 | -5.59% | 
COc1ccccc1CN1CCC(CNC(=O)c2cnn(-c3cccc(Cl)c3)c2C2CCN(C(=O)OC(C)(C)C)CC2)CC1 | 4.39% [at 57.1 µM] | 
Cc1ccc(C2c3[nH]c4ccccc4c3CCN2C(=O)c2cccc(C)c2)cc1 (centres undefined) | -1.99% | 
CC(=O)N1CCN(CC(=O)Nc2ccc(SC(F)F)cc2)CC1 | -37.9% | 
O=C(c1ccc2ccccc2n1)N1CCN(c2ccccc2Cl)CC1 |  | 50.1 µM (active)
O=C(O)c1ccc(N/N=C/c2cn(-c3ccccc3)nc2-c2cccs2)cc1 |  | 79.4 µM (active)
COc1cccc(NC(=O)Nc2ccc3c(c2)N(C)C(=O)c2ccccc2S3)c1 | -10.1% | 
CC1CCC2(CC1)N=C(c1ccccc1)C(=O)N2CC(=O)Nc1ccc(F)c(Cl)c1 (centres undefined) | -9.91% | 
O=C(c1ccc2c(c1)N(Cc1ccccc1)C(=O)c1ccccc1S2(=O)=O)N1CCC(Cc2ccccc2)CC1 | -17.7% | 
O=c1cc(-c2ccccc2)n2c(SCc3ccccc3)nnc2[nH]1 | 1.16% | 
CCOc1ccc(N(CC)C(=O)c2noc3c2COc2ccc(C)cc2-3)cc1 | -5.3% | 
Cc1nn(C(C)C(=O)NCCc2ccccc2)c(=O)c2c1sc1ccccc12 (centres undefined) | -8.46% | 
CC(C)(C)OC(=O)NCCCCCNC(=O)c1[nH]cnc1C(=O)Nc1nccs1 |  | 31.6 µM (active)
COc1ccc(-c2cc(NCc3ccc(F)cc3)n3cnnc3n2)cc1 | -2.56% | 

Compound | activity change, negative = inhibition | Potency
CCOC(=O)Nc1ccc2c(c1)N(C(=O)CCCl)c1ccccc1[S@]2=O | -5.38% | 
N#Cc1ccc(CSc2nnc(-c3ccccn3)n2-c2ccc(Cl)cc2)cc1 |  | 50.1 µM (active)
CCOc1ccc(CCNC(=O)c2cc3c(=O)n(C)c4ccccc4c3n2C)cc1 | -3.88% | 
CCCCCn1c(CCNC(=O)c2ccc(F)cc2)nc2ccccc21 | 0.99% | 
COc1ccccc1/C=N/N1CCN(Cc2ccccc2Cl)CC1 |  | 44.7 µM (active)
COc1ccc(CN2C(=O)C(NC(=O)c3cccc(C)c3)(C(F)(F)F)N=C2c2ccccc2)cc1 (centres undefined) | -27.7% | 
CCCC(c1nnnn1C(C)(C)C)N1CCN(Cc2ccccc2)CC1 (centres undefined) | -9.96% | 
N#Cc1ccc(Oc2cc(C(F)(F)F)nc(-c3ccccn3)n2)cc1 | -6.1% | 
O=C(Cc1cccs1)Nc1nnc(SCc2ccc(F)cc2)s1 | 12.2% | 
CCCCN=C1C([N+](=O)[O-])=CC=C2C1=NC1(CCCCC1)N2O |  | 2.24 µM (active)
CC(=O)Nc1cc(C(=O)NCc2ccc(F)cc2Cl)ccc1Sc1ccc(Cl)cc1 | -4.28% | 
O=c1c2cccnc2n(Cc2cccc(F)c2)c(=O)n1Cc1ccccc1Cl | 41.6% | 
Cc1nc(N2CCOCC2)c2c(C(=O)NCc3cccc(Cl)c3)c(C)oc2n1 | 9.33% [at 57.1 µM] | 
COCCCn1c(SCC(=O)NC2CCCC2)nnc1-c1ccccc1 | 4.71% | 
COc1ccc(NC(=O)CSc2nccn2C2CCCC2)cc1OC | -26.7% | 
CN(C)c1ccc(Nc2c3c4c(cccc4n(C)c2=O)C(=O)c2ccccc2-3)cc1 |  | 1.58 µM (active)
CCc1ccc(C2CC(=O)c3c([nH]c(C(=O)OCc4ccc(C)cc4)c3C)C2)cc1 (centres undefined) | -5.92% | 
COc1ccc(OC)c(CNC(=O)Cn2nc(C)c3c(C)n(-c4ccccc4)nc3c2=O)c1 | -15.4% | 
CC(C)(C)NC(=O)COC(=O)c1cc(Cl)ccc1[N+](=O)[O-] | -36.3% | 
Cc1ccc(Nc2ccc3cc(S(=O)(=O)N4CCCCC4)ccc3n2)cc1F | 34.4% | 
COc1ccc(/C=N/OCC(=O)N(Cc2ccccc2)c2ccccc2C(=O)O)cc1 | -38% | 
Cc1ccc(C)c(OCC(=O)N2CCN(C(=O)c3ccco3)CC2)c1 | 6.13% | 
CC(=O)N1CCCc2cc(S(=O)(=O)N3CCC(C(=O)NCc4ccc(F)cc4)CC3)ccc21 | -6.68% | 
COc1ccc2ccccc2c1/C=N/NC(=O)c1cc(C)[nH]n1 | -26% | 
CCCCCn1c(CCCNC(=O)c2ccccc2OC)nc2ccccc21 | -12.8% | 
COc1cccc(C(=O)Nc2ccc(N3CCN(C(=O)c4ccco4)CC3)cc2)c1 | -12.1% | 

Compound | activity change, negative = inhibition | Potency
Cc1nn2c(=O)cc(COC(=O)c3cccc(NC(=O)COc4ccccc4Cl)c3)nc2s1 | -6.08% | 
COc1ccc(Cc2nnc(NC(=O)Cc3cccs3)s2)cc1 |  | 44.7 µM (active)
COc1ccc(CCNCc2c(C(=O)O)c(C)n(Cc3cccc(C)c3)c2C)cc1OC | -16.7% | 
COc1cc(OC)c(OC)cc1/C=C/c1nc2cc3ccccc3cc2c(=O)n1-c1ccc(F)c(Cl)c1 | -24% | 
O=C(CSc1nc2c(c(=O)[nH]1)CN(Cc1ccc(F)cc1)CC2)Nc1ccccc1Cl | 1.1% | 
OCCN1CCN(C(=S)c2ccc(-c3ccccc3)cc2)CC1 | -7.79% | 
CCCS(=O)(=O)c1c(Nc2ccccc2C)sc(C(=O)c2ccccc2)c1N | -30.6% | 
Cc1ccc(COc2ccc(/C=N/NC(=O)CN3CCCCC3)cc2)cc1 | -21.8% | 
CCOc1ccc(CCNC(=O)CN(c2ccc(C)cc2)S(=O)(=O)N(C)C)cc1OCC | 1.55% | 
c1ccc(-c2ccccc2OCCN2CCCCC2)cc1 |  | 50.1 µM (active)
Cc1cccc(COc2ccccc2/C=N/Nc2ccc([N+](=O)[O-])cc2)c1 | 5.05% | 
N#Cc1ccc(CSc2nnc3ccccn23)cc1 | -0.806% | 
CCOC(=O)c1[nH]cnc1C(=O)NC1CCCCC1 |  | 50.1 µM (active)
Cc1nnc(NC(=O)CSc2nccn2-c2cccc(C)c2C)s1 | -29.9% | 
O=C1NN(c2ccccc2)C(=O)/C1=C/c1ccc(-c2cccc(C(=O)O)c2)o1 |  | 44.7 µM (active)
COc1ccccc1N1CCN(C2C(=O)c3ccccc3N2C(C)=O)CC1 (centres undefined) | -23.9% | 
Cc1ccccc1OCCSc1nc2ccc(NC(=O)c3ccco3)cc2s1 | -18.8% | 
COc1cccc(C(=O)Nc2ccc3oc(-c4ccc5ccccc5c4)nc3c2)c1 | -8.57% | 
COC(=O)c1ccc2c(c1)N(CC(=O)Nc1ccc(C)c(C)c1)C(=O)c1ccccc1S2 | -1.49% | 
Cc1cccc(N2CCN(c3c(CN4CCCC4)c(=O)oc4ccccc34)CC2)c1C | -9.79% | 
Cc1ccc(-n2c(SCC(=O)Nc3cccc(F)c3)nc3c(oc4ccccc43)c2=O)cc1C | -4.2% | 
COc1ccc(N2C(=O)CS(=O)(=O)C23C(=O)N(Cc2ccc(C)cc2)c2ccccc23)cc1Cl (centres undefined) | 1.71% [at 57.1 µM] | 
COc1cccc(C2/C(=C(/O)c3ccc(F)cc3)C(=O)C(=O)N2CCN(C)C)c1 (centres undefined) | 16.7% | 
NC(=O)CSc1nc2c(oc3ccccc32)c(=O)n1Cc1ccccc1 | 5.76% | 
O=C(CSc1nc(=O)n(Cc2cccnc2)c2c1CCC2)Nc1ccc(F)cc1F | 4.35% | 
Cc1oc(-c2ccccc2F)nc1CN1CCC(C(=O)NCCc2ccc(Cl)cc2)CC1 | -11.5% | 

Reference: PubChem BioAssay AID504333 (National Center for Advancing Translational Sciences (NCATS), 2011)
